# Out of some 310,000 compounds screened, about 14,000 (4.5%) showed an effect of 50% or more. The effect is printed as a negative number. Shown is part of a subset that was picked to be rich in strong results.
# Molecular target: human ether-à-go-go-related gene (hERG) potassium channel (human, UniProt Q12809)
# Assay: primary screen, population patch clamp on CHO cells stably expressing hERG; higher = less effect of the substance
# 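Also: peak tail current of the secondary pulse compared with the same well before compound.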
# Chain of human ether-à-go-go-related gene (hERG) potassium channel (Q12809 whole entry, looked up): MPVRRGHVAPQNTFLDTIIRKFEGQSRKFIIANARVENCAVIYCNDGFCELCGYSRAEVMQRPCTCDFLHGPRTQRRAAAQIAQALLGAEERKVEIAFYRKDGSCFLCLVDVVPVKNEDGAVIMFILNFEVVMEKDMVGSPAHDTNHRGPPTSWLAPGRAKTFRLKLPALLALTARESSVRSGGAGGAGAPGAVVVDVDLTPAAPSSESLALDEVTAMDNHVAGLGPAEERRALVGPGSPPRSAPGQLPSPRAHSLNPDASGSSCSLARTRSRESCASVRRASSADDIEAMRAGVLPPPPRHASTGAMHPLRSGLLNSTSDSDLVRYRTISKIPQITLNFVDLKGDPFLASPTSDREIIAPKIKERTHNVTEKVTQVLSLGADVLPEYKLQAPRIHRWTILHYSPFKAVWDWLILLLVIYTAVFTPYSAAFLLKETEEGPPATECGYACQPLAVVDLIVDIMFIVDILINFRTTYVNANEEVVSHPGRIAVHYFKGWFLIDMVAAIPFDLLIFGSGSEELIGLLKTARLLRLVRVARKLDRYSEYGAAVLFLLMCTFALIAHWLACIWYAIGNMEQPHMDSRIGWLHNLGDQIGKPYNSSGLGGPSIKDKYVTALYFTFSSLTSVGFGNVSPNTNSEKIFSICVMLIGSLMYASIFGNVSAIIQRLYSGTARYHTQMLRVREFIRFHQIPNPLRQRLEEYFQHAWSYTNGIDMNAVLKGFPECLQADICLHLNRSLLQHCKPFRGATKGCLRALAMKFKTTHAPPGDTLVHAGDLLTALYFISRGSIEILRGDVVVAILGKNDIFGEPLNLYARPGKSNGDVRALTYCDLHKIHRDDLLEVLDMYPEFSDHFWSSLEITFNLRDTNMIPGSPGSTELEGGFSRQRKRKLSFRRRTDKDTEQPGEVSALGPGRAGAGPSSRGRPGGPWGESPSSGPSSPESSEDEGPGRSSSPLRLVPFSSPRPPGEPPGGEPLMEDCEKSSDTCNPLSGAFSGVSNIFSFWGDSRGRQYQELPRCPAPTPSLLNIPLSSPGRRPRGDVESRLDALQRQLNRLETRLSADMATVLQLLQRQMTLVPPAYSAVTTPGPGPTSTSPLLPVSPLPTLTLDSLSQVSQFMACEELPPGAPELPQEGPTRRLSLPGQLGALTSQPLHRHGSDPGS
row,SMILES,"hERG current change (%, negative = inhibition) at 10uM [%]"
1,O=C(c1cc(-c2ccncc2)nc2ccc(Cl)cc12)N1CCN(Cc2ccc3c(c2)OCO3)CC1,-46.7
2,COC(=O)Nc1ccc(S(=O)(=O)NCCCCCC(=O)O)cc1,-1.56
3,CC(C)c1ccc(N(C(=O)c2csnn2)C(C(=O)NC(C)(C)C)c2ccncc2)cc1 (stereo not shown),-42.8
4,COc1ccc(CC2(CO)CCN(C(C)Cc3ccc(Cl)cc3)CC2)cc1 (stereo not shown),-80.4
5,Nc1cc(=O)[nH]c(SCC(=O)N2CCC(Cc3ccccc3)CC2)n1,-2.88
6,Brc1cccc(CNCCc2ccc3c(c2)OCO3)c1.O=C(O)C(=O)O,-24.9
7,O=S1(=O)CCO[C@H]2Cc3ccccc3[C@H]2N1Cc1cccc(Cl)c1,-28.4
8,CC1CCC(C(C)C)C(OC(=O)Cn2c(-c3ccc(F)cc3)[n+](C)c3ccccc32)C1.[Cl-] (stereo not shown),-76.3
9,CC(=O)N1CCc2cc(S(=O)(=O)CCC(=O)NCc3ccc(F)cc3)ccc21,-13.8
10,Cc1ccc(C)c2c1cc(C)c1nnc(SCC(=O)Nc3nc4c(s3)CCCC4)n12,1.01
11,COc1ccc(NC(=O)CCCN2C(=O)CN(C)C2=O)c(OC)c1,-4.4
12,CC1CCCCN1CC(=O)NC(c1ccccc1)c1ccccc1.O=C(O)C(=O)O (stereo not shown),-65.8
13,O=C(O)c1ccc(SCc2cnc(Cl)s2)cc1,-70
14,CC(=O)NC12CC3CC(C1)CC(C(=O)N1CCN(S(=O)(=O)c4ccccc4[N+](=O)[O-])CC1)(C3)C2,-20.8
15,COc1ccc2[nH]c3c(N4CCN(Cc5ccc6c(c5)OCO6)CC4)ncnc3c2c1,-18.8
16,N#Cc1ccc(-c2ccc(OCC(=O)NCC(=O)Nc3ccc(F)c(F)c3F)cc2)cc1,-7.98
17,CC(C)N(Cc1ccccc1)C(=O)CN1C(=O)COc2ccc(S(=O)(=O)NC3CCCC3)cc21,-36.1
18,O=C(CSC1=NCCS1)Nc1ccnc2ccccc12,-5.91
19,NC(=O)c1cc(N2C(=O)C=CC2=O)ccc1Cl,1.79
20,CC(=O)Nc1ccc(S(=O)(=O)N2CCN(c3cc(C)nc4ccccc34)CC2)cc1,-88.5
21,CN(C)c1ccc(N2C(=NC(=O)COc3ccccc3)SC3CS(=O)(=O)CC32)cc1 (stereo not shown),23.7
22,CCN(CC)CCN(C(=O)c1cccc([N+](=O)[O-])c1)c1nc2ccc(OC)cc2s1.Cl,-39.1

row,SMILES,"hERG current change (%, negative = inhibition) at 10uM [%]"
1,O=C(CSc1nc2cc(Cl)ccc2s1)N1CCN(C(=O)c2ccco2)CC1,-71.6
2,CC(C)(C)c1ccc(/C=N/Nc2nncn2N)cc1,-21.5
3,Fc1ccccc1CN1CCN(c2ncccn2)CC1,5.66
4,Cl.Nc1nc(N2CCN(C(=O)c3ccco3)CC2)nc2ccc(Br)cc12,-59.5
5,CCOc1cc(-c2cc(N)n[nH]2)cc(OCC)c1OCC,14.6
6,Cc1cc(C)n(-c2nc(NCC3CCCO3)c3c4c(sc3n2)COC(C)(C)C4)n1 (stereo not shown),-20.2
7,CC(=O)N1CCN(CCN=CC2=C(O)CC(c3cccs3)CC2=O)CC1 (stereo not shown),8.53
8,CCn1c(SCC(=O)Nc2ccc(OCc3ccccc3)cc2)nnc1-c1ccco1,-0.171
9,O=C(NCCN1CCOCC1)Nc1ccccc1,-6.63
10,O=C(Nc1ccc(F)cc1F)c1cc(=O)n(-c2ccccc2)c(=O)[nH]1,6.37
11,COc1cc(OC)cc(C(=O)Nc2cccc(NC(=O)c3ccccc3)c2)c1,-27.3
12,CC1(C)C(=O)NCCN1C(=O)CC1C(=O)NCCN1CC(c1ccccc1)c1ccccc1 (stereo not shown),12
13,Cc1ccc2sc(N(CCCN(C)C)C(=O)c3ccc(S(=O)(=O)N(C)Cc4ccccc4)cc3)nc2c1C.Cl,-20
14,Cc1c(/C=N/NC(=O)c2ccc(Br)o2)cnn1C,21
15,CCN1CCN(c2ccc(S(=O)(=O)N3CCOCC3)cc2NC(=O)c2ccccc2OC(F)F)CC1,-42.5
16,CC(=O)COC(=O)C1CCN(S(=O)(=O)c2cc([N+](=O)[O-])ccc2Cl)CC1,-51.8
17,O=C1C=C(O)c2cccc3cccc1c23,28.3
18,COC(=O)CSc1nsc(SCC(=O)OC)c1C#N,5.34
19,CCOC(=O)CNC(=O)CSc1nnc(-c2ccncc2)n1-c1ccc(Cl)cc1,-8.18
20,CCCC(=O)NC(C)C(c1cccs1)N1CCN(c2ccccc2)CC1 (stereo not shown),-7.64
21,CSc1ccc(/C=N/N2CCN(Cc3ccc(Cl)cc3)CC2)cc1,8.01
